This is part of a sample that, as a whole, favours compounds with a hit. Of some 83,000 tested, about 20% had one in any assay.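 The test compound was applied at a single concentration to cells in 96-well plates for 48 hours, and percent growth was recorded.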 Values without a mark were called inactive. Active and inactive are the calls of the source. How the source made its calls: active means growth percent below 10; inactive means the rest.
Experiments:
Experiment in all cases: NCI-60 one-dose screen, 48 h (100 = growth as untreated, 0 = no growth, -100 = all killed)
Details in all cases: 10 µM unless noted
[1] = test system: NCI-H23 lung
[2] = test system: NCI-H226 lung
[3] = test system: NCI-H322M lung
[4] = test system: HOP-62 NSCLC
[5] = test system: NCI-H460 lung
[6] = test system: HOP-92 NSCLC
[7] = test system: NCI-H522 lung
[8] = test system: A549/ATCC NSCLC
[9] = test system: 786-0 renal
[10] = test system: COLO 205 colon
[11] = test system: DU-145 prostate
[12] = test system: K-562 leukemia
[13] = test system: MALME-3M melanoma
[14] = test system: MDA-MB-231 breast
[15] = test system: RXF 393 renal
[16] = test system: SF-268 CNS
[17] = test system: SF-295 CNS
[18] = test system: SF-539 CNS
[19] = test system: UACC-257 melanoma
[20] = test system: M14 melanoma

| SMILES | growth [1] | growth [2] | growth [3] | growth [4] | growth [5] | growth [6] | growth [7] | growth [8] | growth [9] | growth [10] | growth [11] | growth [12] | growth [13] | growth [14] | growth [15] | growth [16] | growth [17] | growth [18] | growth [19] | growth [20] |
| --- | --- | --- | --- | --- | --- | --- | --- | --- | --- | --- | --- | --- | --- | --- | --- | --- | --- | --- | --- | --- |
| CCCCCN1C=C/C(=C\C(=O)n2ccc3ccccc32)c2ccccc21 | 77% | 70.3% | 87.7% | 81.9% | 91% | 83.3% | 77% | 89.4% | 94.8% | 89.4% | 101% | 75% | 81.7% | 93.2% | 103% | 92.5% | 87.7% | 102% | 97.9% | 92% |
| O=S(=O)(NCCNc1nccc(-c2c(-c3cccc(F)c3)nc3sccn23)n1)c1ccc(Br)cc1 | 72.6% | 41.2% | 61% | 83.3% | 27.8% | 76.7% | 62.6% | 34.1% | 50.6% | 36.4% | 52.5% | 38.7% | 71.1% | 69.7% | 72.7% | 53% | 58.7% | 76.4% | 82% | 52.3% |
| O=C1Nc2cc(-c3ccc(NC(=O)C4CC4)cc3)ccc2/C1=C/c1ccc[nH]1 | 61.3% | 101% | 86.2% | 104% | 61.4% | 129% | 92.5% | 107% | 105% | 117% | 105% | 98.4% | 98.5% | 99.5% | 108% | 104% | 101% | 90.7% | 116% | 99.3% |
| COc1ccc2c(c1)C(=O)CC(c1ccccc1OC)O2 (stereo not given) | 86.9% | 93.8% | 104% | 92.6% | 100% | 94.3% | 93% | 96% | 104% | 109% | 103% | 101% | 102% | 86.8% | 106% | 96.6% | 101% | 96.6% | 101% | 106% |
| C=C(C)[C@@H]1CC[C@]2(CN)CC[C@]3(C)[C@H](CC[C@@H]4[C@@]5(C)CCCNC(C)(C)[C@@H]5CC[C@]43C)[C@@H]12 | 10.5% | 53.9% | -42.7% (active) | 21.2% | -78.3% (active) | -29.4% (active) | -31% (active) | -68.4% (active) | -97.2% (active) | -71.2% (active) | -53.5% (active) | -56.1% (active) | -70.5% (active) | -79.7% (active) | -87.4% (active) | 22.9% | -59.6% (active) | -31.8% (active) | 46.3% | -77.7% (active) |
| Cc1cccc(NC(=O)Nc2ccc(-c3ccc4c(c3)NC(=O)/C4=C\c3ccc[nH]3)cc2)c1 | 61.6% | 85.5% | 89.8% | 89.8% | 26.3% | 127% | 85.3% | 83.6% | 103% | 96.3% | 96.4% | 82.8% | 105% | 93% | 102% | 95.2% | 66.1% | 62.7% | 102% | 84.9% |
| COc1cc2nc(-c3ccc(C(F)(F)F)cc3)cc(OCCCN3CCOCC3)c2cc1OC | 56.5% | -10.5% (active) | 57.2% | 51.9% | 18.5% | 11.2% | 14.6% | 29% | 21.5% | 20% | 41.5% | 11.5% | 45.2% | 22.1% | 14.5% | 56.1% | -50.1% (active) | 46% | -16.2% (active) | -56% (active) |
| Cc1ccc(CNc2c3ccccc3nc3cc(NC(=O)CCN4CCCC4)ccc23)cc1 | -48.1% (active) | 35% | 1.8% (active) | 19.9% | -64.7% (active) | -0.443% (active) | -41.2% (active) | -36.9% (active) | 22.3% | -40.3% (active) | -67.9% (active) | -30.3% (active) | -94% (active) | -7.47% (active) | 1.55% (active) | 15.1% | 36.7% | 16.7% | 24.1% | -88% (active) |
| CCCNC(=O)Oc1ccc(/C(=C(\C)c2ccccc2)c2ccc(OCCCN(C)C)cc2)cc1 | 75.6% | 102% | 81.2% | 78.3% | 75.1% | 68.2% | 79.6% | 70% | 58.6% | 52.8% | 89.7% | 11.5% | 40.8% | 59.4% | 71.1% | 71.8% | 64% | 63.9% | 8.5% (active) | 25.2% |
| c1ccc(-c2cn3c(ccc4ccccc43)n2)cc1 | 70.5% | 79% | 77.5% | 68.4% | 20.6% | 65.6% | 44.5% | 47.1% | 81.7% | 41.9% | 87.8% | 20.8% | 80.7% | 55.8% | 86% | 74.7% | 60.2% | 62.6% | 78.9% | 32.2% |
| COc1cc2nc(-c3ccc(C(F)(F)F)cc3)cc(OCCCN3CCCC3)c2cc1OC | 57.3% | -8.25% (active) | 62.8% | 63.6% | 22% | 23.2% | 28.5% | 39.9% | 48.4% | 22.1% | 41.7% | 24.6% | 51.2% | 25.7% | 44.4% | 45.5% | -28.3% (active) | 45.8% | 22.7% | -38.4% (active) |
| O=C(CCN1CCCC1)Nc1ccc2c(NCc3ccccc3)c3ccccc3nc2c1 | -29.8% (active) | -2.39% (active) | -0.926% (active) | -3.52% (active) | -34.4% (active) | -9.2% (active) | -28.2% (active) | -19.7% (active) | 5.35% (active) | -41.6% (active) | -25% (active) | -14.3% (active) | -18.5% (active) | -14.9% (active) | -16% (active) | -2.23% (active) | 15.5% | 5.91% (active) | 1.08% (active) | 7.61% (active) |
| COc1ccc(N2CCN(c3ccc(NC4=C(Cl)C(=O)c5ncccc5C4=O)cc3)CC2)cc1 | 26.2% | 52.8% | 46.9% | 56.2% | 17.6% | 85.8% | 43.8% | 36.1% | 80.1% | 43% | 35.3% | 4.16% (active) | 31% | 56.7% | 62.6% | 40% | 81.2% | 39.4% | 35.6% | 53.6% |
| Cc1cc2c(C(=O)NCC#N)cccc2n1-c1nc2c(c(NCc3ccccc3)n1)CCCC2 | -41.8% (active) | -69.3% (active) | -19.5% (active) | -16.9% (active) | -35.7% (active) | -63.4% (active) | -24.9% (active) | -38.9% (active) | -56.8% (active) | -51% (active) | 2.51% (active) | 1.31% (active) | -72.1% (active) | -78.9% (active) | -68.9% (active) | -35.1% (active) | -76.2% (active) | -24.5% (active) | -36.4% (active) | -45% (active) |
| COc1cc(F)c(/C=C/c2cc(/C=C/c3cc(OC)c(OC)cc3F)on2)cc1OC | 79.4% | 56.8% | 96% | 107% | 72.1% | 88.4% | 62.3% | 81.3% | 87.3% | 80% | 88.2% | 63.3% | 69.3% | 83% | 92.8% | 86.7% | 97.7% | 98% | 86.3% | 80.9% |

— PubChem BioAssay (NCI)
